The list is not random: actives were taken first. Their share in the collection is about 2.2%.
Cardiac RTF inh = cardiac RTF calcium desensitization; inhibition, % at 7.15 µM; IANBD-labeled cardiac RTF, Ca2+ fluorescence; actives 0.12% (n = 340,000); P19429+P45379;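 active means inhibition above the mean inhibition of all tested compounds plus 3 SD, cut at about 17% in these data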;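 further: assay run at fixed EC70 calcium of 1.6 mM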
cardiac RTF act = cardiac RTF calcium sensitization; P19429+P45379; IANBD-labeled TnC RTF fluorescence at EC20 calcium; 0% EC20 calcium, 100% full calcium; activation, % at 7.2 µM; actives 0.24% (n = 340,000);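 active means activation above the mean over all tested compounds plus 3 SD, cut at about 30% in these data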;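 further: rise in fluorescence read as greater calcium sensitivity of cardiac thin filaments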
Myeloid diff MLP = promotes myeloid progenitor differentiation. ER-HoxA9 myeloid progenitors, lysozyme-GFP differentiation, flow cytometry. actives 1% (n = 360,000). calls only at 10 µM;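 active means normalized GFP-positive differentiation at or above the plate's own cutoff, the solvent-only control mean plus 3 SD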;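 further: cells exposed to compound for four days before flow analysis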
CRFBP-R2 agonist = agonists of human CRF-binding protein/CRF-R2 receptor complex. activation, % at 13.2 µM. actives 0.46% (n = 350,000). AID 588473. HEK293 CRF-R2/CRF-BP, calcium dye fluorescence (FLIPR); percent of saturating CRF peptide response;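 active means activation of at least 50%, plus an integration ratio under a set limit after plate pattern correction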;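 further: plate controls were neutral control wells without compound for no effect and CRF at EC100 for full effect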
CRFBP-R2 block = blocks CRF-induced signaling of the CRF-BP/CRF-R2 complex | actives 0.59% (n = 350,000) | inhibition, % at 11.8 µM | HEK293 CRF-R2/CRF-BP, CRF-induced calcium fluorescence | AID 588475;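 active means inhibition of the ligand-induced calcium signal above about 50% at the single tested concentration, limit read from the data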
Myeloid diff = promotes myeloid progenitor differentiation; shares compounds with Myeloid diff MLP; ER-HoxA9 myeloid progenitors, GFP/Mac1 double-positive flow; calls only; actives 2% (n = 2,300); AID 651706;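 active means share of green or green-and-red cells above 9 and 9% in run 1 or 4 and 3% in run 2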
GFP autofluor = flagged as fluorescent in myeloid differentiation counter-screen; shares compounds with Myeloid diff MLP; ER-HoxA9 myeloid progenitors, no estrogen, GFP autofluorescence flow cytometry; vehicle wells 0%, positive control 100%; fluorescence response, % (concentration not given with the values); actives 7.4% (n = 2,300);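 active means over 5% cells positive for green fluorescent reporter, or over 2% positive for both it and APC stain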;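 further: range taken on the double positive population between DMSO and positive control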
* = called active by the depositor.

COc1cccc(CNC(=O)CN(C)S(=O)(=O)c2cnc[nH]2)c1 was read as Cardiac RTF inh 3, cardiac RTF act 16, Myeloid diff MLP active, CRFBP-R2 agonist 9, CRFBP-R2 block 10, Myeloid diff inactive and GFP autofluor 1.
Screening Cc1ccc(C(=O)COC(=O)[C@@H](NC(=O)c2ccco2)C(C)C)s1 returned Cardiac RTF inh 1, cardiac RTF act 3, Myeloid diff MLP active, CRFBP-R2 agonist -1, CRFBP-R2 block -3, Myeloid diff inactive and GFP autofluor 0.
Screening O=C(CCc1nnc(Cc2c[nH]c3ccccc23)o1)NCC1CC12CCCCC2 (stereo not drawn) returned Cardiac RTF inh -11, cardiac RTF act -5, Myeloid diff MLP inactive, CRFBP-R2 agonist 1, CRFBP-R2 block -4, Myeloid diff inactive and GFP autofluor 1.
CCO[C@@H]1OC(C(=O)O)=C[C@H](c2ccccc2)[C@H]1CCCO was read as Cardiac RTF inh -7, cardiac RTF act -4, Myeloid diff MLP inactive, CRFBP-R2 agonist -1 and CRFBP-R2 block 8.
Screening CCCCN1C(=O)C(CC(=O)NCCc2ccccn2)CC(C(=O)N(C)C)=C1C (stereo not drawn) returned Myeloid diff MLP inactive, CRFBP-R2 agonist -1, CRFBP-R2 block 3, Myeloid diff inactive and GFP autofluor 18*.
Screening O=C1/C(=C/c2cccc(F)c2)SC(=S)N1NS(=O)(=O)c1ccccc1 returned Cardiac RTF inh 1, cardiac RTF act -2, Myeloid diff MLP inactive, CRFBP-R2 agonist -1 and CRFBP-R2 block 17.
For C#CCOCCOCCOCCNc1nc(N2CCN(C(=O)[C@H](CCCN=C(N)N)n3cc(C(N)[C@@H](C)CC)nn3)CC2)nc(N2CCN(C(=O)[C@H](CCC(=O)O)n3cc([C@@H](N)[C@H](C)CC)nn3)CC2)n1 (stereo partly drawn) the results were Cardiac RTF inh 2, cardiac RTF act 3, Myeloid diff MLP inactive, CRFBP-R2 agonist -1 and CRFBP-R2 block 0.
Screening Cc1ccn(CCC(=O)N2CCc3ccccc32)n1 returned Cardiac RTF inh 3, cardiac RTF act -4, Myeloid diff MLP inactive, CRFBP-R2 agonist -1 and CRFBP-R2 block 2.
For Cc1cc(NC(=O)c2noc3c2CCCC3)n(-c2ccccc2)n1 the results were Cardiac RTF inh 4, cardiac RTF act -2, Myeloid diff MLP active, CRFBP-R2 agonist -1, CRFBP-R2 block -5, Myeloid diff inactive and GFP autofluor 0.
Screening NC(=O)c1oc2ccccc2c1NC(=O)c1nc2ccccc2s1 returned Cardiac RTF inh -7, cardiac RTF act 7, Myeloid diff MLP inactive, CRFBP-R2 agonist 1 and CRFBP-R2 block 8.
Screening Cc1cc(/C=C2\SC(=Nc3ccc(F)cc3)NC2=O)c(C)n1-c1ccc(S(N)(=O)=O)cc1 returned Cardiac RTF inh 0, cardiac RTF act -1, Myeloid diff MLP inactive, CRFBP-R2 agonist -1, CRFBP-R2 block -4, Myeloid diff inactive and GFP autofluor 8.0*.
Screening COc1ccccc1NC(=O)NCC1CC1(Cl)Cl (stereo not drawn) returned Cardiac RTF inh 0, cardiac RTF act 8, Myeloid diff MLP inactive, CRFBP-R2 agonist -2 and CRFBP-R2 block 6.
Screening Nc1ncn([C@@H]2O[C@H](CO)[C@@H](O)[C@H]2O)c(=O)n1 returned Cardiac RTF inh 6, cardiac RTF act 13, Myeloid diff MLP inactive, CRFBP-R2 agonist 0, CRFBP-R2 block -14, Myeloid diff inactive and GFP autofluor 5.0*.
For COCCN(C(=O)CSc1nc2ccc(Cl)cc2[nH]1)c1c(N)n(Cc2ccccc2)c(=O)[nH]c1=O the results were Cardiac RTF inh -9, cardiac RTF act -6, Myeloid diff MLP inactive, CRFBP-R2 agonist 2 and CRFBP-R2 block -11.
For Cc1ccc(O)c(NC(=O)c2cc3nc4c(c(C(F)(F)F)n3n2)CCc2ccccc2-4)c1 the results were Cardiac RTF inh -11, cardiac RTF act 5, Myeloid diff MLP inactive, CRFBP-R2 agonist -2, CRFBP-R2 block 6, Myeloid diff inactive and GFP autofluor 0.
For COC1OC2COC(c3ccccc3)OC2C(OC(C)=O)C1OC(C)=O (stereo not drawn) the results were Cardiac RTF inh -9, cardiac RTF act -3, Myeloid diff MLP inactive, CRFBP-R2 agonist -2 and CRFBP-R2 block 1.
For Cc1ccccc1N1CCN(S(=O)(=O)CC23CCC(CC2=O)C3(C)C)CC1 (stereo not drawn) the results were Cardiac RTF inh -2, cardiac RTF act 4, Myeloid diff MLP inactive, CRFBP-R2 agonist 31 and CRFBP-R2 block -83.
Screening CC(=O)c1cc(C#N)c(NCc2cc(-c3ccccc3)no2)nc1C returned Cardiac RTF inh -1, cardiac RTF act 1, Myeloid diff MLP inactive, CRFBP-R2 agonist 1 and CRFBP-R2 block -6.
`Cc1cc(F)ccc1NCc1ccccc1[N+](=O)[O-]` gave Myeloid diff MLP inactive, CRFBP-R2 agonist 2 and CRFBP-R2 block 41.
`CC(C)c1ccc(/C=C2\Oc3c(ccc(O)c3CN3CCN(C)CC3)C2=O)cc1` gave Cardiac RTF inh -46, cardiac RTF act 22, Myeloid diff MLP inactive, CRFBP-R2 agonist 47 and CRFBP-R2 block -42.
`CC1=C(C(=O)N2CCCCCC2)CC(CC(=O)NCCN2CCOCC2)C(=O)N1CCCN1CCCC1=O` (stereo not drawn) gave Myeloid diff MLP inactive.
COc1ccc(S(=O)(=O)NCC2CCC(C(=O)O)CC2)cc1 (stereo not drawn) was read as Cardiac RTF inh -3, cardiac RTF act -3, Myeloid diff MLP inactive, CRFBP-R2 agonist 0 and CRFBP-R2 block 16.
COc1ccc(C(C)(O)c2nc(-c3cccc(O)c3)cs2)cc1 (stereo not drawn) was read as Myeloid diff MLP inactive.
`COc1ccccc1Cc1c(-c2cccc(Cl)c2)nc2ccc(Br)cn12` gave Myeloid diff MLP active, Myeloid diff inactive and GFP autofluor 41*.
Screening Oc1ccc(-c2onc(C(F)(F)F)c2-c2cscn2)c(O)c1 returned Cardiac RTF inh -4, cardiac RTF act -1, Myeloid diff MLP inactive, CRFBP-R2 agonist 0 and CRFBP-R2 block 22.

Assay outcomes (PubChem BioAssay)
